# Dicer inh – inhibitors of Dicer pre-microRNA processing, primary screen, biochemical, cat-ELCCA, chemiluminescence; 47,000 tested, 6% active; AID 1347074, 2019; cat-ELCCA pre-miR-21 Dicer processing; hits give high values; Endoribonuclease Dicer (Homo sapiens), Q9UPY3; z-score at 25 µM; in the data active = z-score above about 3, passing the limit was not always enough;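 note: higher signal means more uncleaved substrate so more Dicer inhibition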
# A number is an active result; - = inactive. The sample as a whole holds a higher share of hits than the screen did.
SMILES,Dicer inh
Cc1cccn2cc(-c3cccc(S(=O)(=O)N4CCOCC4)c3)nc12,-
N#C/C(=C\Nc1cccc(Cl)c1F)S(=O)(=O)c1ccc(Cl)cc1,-
CC(C)NC(=S)Nc1cccc2ccccc12,6.14
N#Cc1ccc(Oc2ncc(C(F)(F)F)cc2Cl)cc1,-
CO/C(N)=N/C(=S)Nc1ccccc1,-
COc1cc2nc(NC(=O)c3ccc(C(C)(C)C)cc3)sc(=O)c2cc1OC,-
O=C1CC2(CCCC2)CC(=O)N1Cc1csc2ccccc12,-
Clc1ccc2c(c1)N=C(N1CCNCC1)c1ccccc1N2,4
O=C(NCCN1CCOCC1)c1cc2n(n1)C(C(F)(F)F)CC(c1ccco1)N2 (centres undefined),-
C=CCN1C(=O)C(O)(CC(=O)c2ccc(CC)cc2)c2ccccc21 (centres undefined),3.2
CC1=C(C(=O)OCc2ccccc2)C(c2ccc(C)o2)C2=C(CC(C)(C)CC2=O)N1 (centres undefined),-
CSc1ccc(C2Nc3c(C)cccc3-c3cc(C)nn32)cc1 (centres undefined),3.9
Nc1ccccc1SC1CC(=O)N(c2ccccc2Oc2ccc(Cl)cc2Cl)C1=O (centres undefined),-
CCc1ccc(C(=O)/C=C/Nc2ccc(Cl)cc2Cl)cc1,-
c1ccc(-c2nnc(-c3ccccn3)n2-c2ccccn2)nc1,-
COc1ccc2c(c1)-c1c(sn(-c3cc(C)ccc3O)c1=S)C(C)(C)N2,-
COc1cccc(-n2c(CCC(=O)O)ccc2-c2cccs2)c1,-
COc1cc(NC(=O)c2sc3ccccc3c2Cl)c(OC)cc1Cl,-
CC(C)(Cc1nc2ccccc2[nH]1)C(=O)O,-
O=S(=O)(c1ccc(-c2nc(-c3ccc(Cl)cc3)cs2)cc1)N1CCOCC1,-
O=C(NC1=NCCS1)c1cc2ccccc2o1,3.6
CCOc1ccc(C2CC(c3ccc(OCc4ccccc4)cc3)n3nc(N)nc3N2)cc1 (centres undefined),-
CC1CCc2c(sc3[nH]c(=O)n(-c4ccccc4)c(=O)c23)C1 (centres undefined),-
COc1cc2ccccc2cc1C(=O)Nc1sc2c(c1C#N)CCC2,-
O=C(Nc1ncc2c(n1)CC(c1cccc(Cl)c1)CC2=O)c1ccccc1 (centres undefined),-
SMILES,Dicer inh
Nc1cccc(-c2nc3ccccc3[nH]2)c1,-
O=S(=O)(Nc1ccc(Br)c2cccnc12)c1ccccc1,4.71
COC(=O)CSc1nc2ccc(Cl)cc2s1,-
N#Cc1ccc(/C=C2\NC(=S)NC2=O)cc1,-
OC1=C(O)c2nc3cc(F)ccc3nc21,3.1
Cc1ccc(S(=O)(=O)Nc2cccc3ccccc23)cc1,-
COCCOC(=O)C1=C(C)NC2=C(C(=O)CCC2)C1c1ccc(C)s1 (centres undefined),-
CC1=C(C#N)C(c2ccc(-c3ccccc3)cc2)C2=C(CCCC2=O)N1 (centres undefined),-
Cc1ccc(S(=O)(=O)Nc2cc(S(=O)(=O)c3ccc(C)cc3)c(O)c3cccnc23)cc1,-
FC(F)(F)c1[nH]ncc1-c1nnnn1-c1ccc(Cl)cc1,4.8
CS(=O)(=NS(=O)(=O)c1cccs1)c1ccc(OC(=O)c2ccc(Cl)cc2)cc1 (centres undefined),-
COc1cccc(C2Nc3ccccc3NC3=C2C(=O)CC(c2cccs2)C3)c1 (centres undefined),3.4
COC(=O)C1=C(C(=O)OC)SC(=C2C(=S)C(C)(C)Nc3ccc(C)cc32)S1,-
N=C(N)C12CC3CC(CC(C3)C1)C2,-
CCOC(=O)c1cnc2c(-c3ccccc3)c(C(F)(F)F)sc2c1N1CCCC1,-
CC1(C)CC(=O)c2c(cc(OS(=O)(=O)c3ccccc3)cc2OS(=O)(=O)c2ccccc2)O1,-
Brc1ccc(C2=CSc3ccccc3N2)cc1,-
O=C(Nc1ccc(F)cc1F)c1cccs1,6.4
N/C(Cc1csc2ccccc12)=N\O,-
O=C(CSc1n[nH]c(=O)n1-c1ccccc1)c1ccc(Cl)cc1,-
Nc1c2c(nc3ccccc13)N(Cc1ccccc1)CC2,-
Fc1ccc(Oc2cc(C(F)(F)F)nc3c(Br)cccc23)c(Cl)c1,-
Cc1ccc(C2CC(C(F)(F)F)n3nc(C(=O)NC(C)C)cc3N2)cc1 (centres undefined),-
COc1ccc(OC)c(CN2CCN(Cc3ccc(OC)c(Br)c3)CC2)c1,-
Cc1nc2ccc(Br)cc2c(-c2ccccc2)c1C(=O)O,-
SMILES,Dicer inh
COc1ccc(/C=C/c2nn3c(Cc4ccc(OC)cc4)nnc3s2)cc1,4.7
COc1cc(-c2ccc(Cl)cc2)[nH]n1,-
Nc1cccc(CCc2nc3cc4ccccc4cc3[nH]2)c1,6.9
COc1ccccc1Oc1ccc(NC(=O)c2cc3cc(Br)ccc3o2)cn1,-
C=CCNc1nc(SCc2ccc(Cl)cc2)nc2sc3c(c12)CCCC3,-
C=CCNc1cc(C)nc2ccc(C)cc12,-
CSc1nc(Sc2ccc(C)cc2)c(C#N)c(Sc2ccc(C)cc2)n1,-
COc1ccc(C2CC(=O)C3=C(C2)NC(C)=C(C(=O)OC(C)C)C3c2ccc(O)c(OC)c2)cc1 (centres undefined),-
CNc1nc2c([nH]1)c(=O)n(C)c(=O)n2C,-

# Screens (PubChem BioAssay)
